Common to all, as to settings: Compound concentration 20.0 uM
For test [1], the target named is Tyrosine-protein kinase ABL1 (Homo sapiens) (UniProt P00519).
Test [2] addresses Bromodomain-containing protein 4 (Homo sapiens) (UniProt O60885).
In test [3] the target is Cyclin-dependent kinase 2 (Homo sapiens) (UniProt P24941).
The target in test [4] is Casein kinase I isoform delta (Homo sapiens) (UniProt P48730).
Test [5] concerns the target Glycogen synthase kinase-3 beta (Homo sapiens) (UniProt P49841).
Test [6] concerns the target Mitogen-activated protein kinase 1 (Homo sapiens) (UniProt P28482).
Test [7] concerns the target T1, Aurora kinase A (Homo sapiens) (UniProt O14965).
T1 sequence (whole entry): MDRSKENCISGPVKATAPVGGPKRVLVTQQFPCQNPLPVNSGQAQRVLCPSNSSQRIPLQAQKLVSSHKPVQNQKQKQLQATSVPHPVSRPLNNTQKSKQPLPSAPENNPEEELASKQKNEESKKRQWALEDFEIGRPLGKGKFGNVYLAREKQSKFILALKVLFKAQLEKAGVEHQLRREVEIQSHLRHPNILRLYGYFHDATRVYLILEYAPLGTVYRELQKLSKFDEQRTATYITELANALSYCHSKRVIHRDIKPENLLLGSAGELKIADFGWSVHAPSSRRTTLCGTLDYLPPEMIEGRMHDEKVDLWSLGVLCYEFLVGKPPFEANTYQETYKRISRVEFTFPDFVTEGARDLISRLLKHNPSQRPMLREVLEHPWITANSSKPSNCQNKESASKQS

Test [8] addresses T2, Transcription intermediary factor 1-alpha (Homo sapiens) (UniProt O15164).
T2 sequence (whole entry): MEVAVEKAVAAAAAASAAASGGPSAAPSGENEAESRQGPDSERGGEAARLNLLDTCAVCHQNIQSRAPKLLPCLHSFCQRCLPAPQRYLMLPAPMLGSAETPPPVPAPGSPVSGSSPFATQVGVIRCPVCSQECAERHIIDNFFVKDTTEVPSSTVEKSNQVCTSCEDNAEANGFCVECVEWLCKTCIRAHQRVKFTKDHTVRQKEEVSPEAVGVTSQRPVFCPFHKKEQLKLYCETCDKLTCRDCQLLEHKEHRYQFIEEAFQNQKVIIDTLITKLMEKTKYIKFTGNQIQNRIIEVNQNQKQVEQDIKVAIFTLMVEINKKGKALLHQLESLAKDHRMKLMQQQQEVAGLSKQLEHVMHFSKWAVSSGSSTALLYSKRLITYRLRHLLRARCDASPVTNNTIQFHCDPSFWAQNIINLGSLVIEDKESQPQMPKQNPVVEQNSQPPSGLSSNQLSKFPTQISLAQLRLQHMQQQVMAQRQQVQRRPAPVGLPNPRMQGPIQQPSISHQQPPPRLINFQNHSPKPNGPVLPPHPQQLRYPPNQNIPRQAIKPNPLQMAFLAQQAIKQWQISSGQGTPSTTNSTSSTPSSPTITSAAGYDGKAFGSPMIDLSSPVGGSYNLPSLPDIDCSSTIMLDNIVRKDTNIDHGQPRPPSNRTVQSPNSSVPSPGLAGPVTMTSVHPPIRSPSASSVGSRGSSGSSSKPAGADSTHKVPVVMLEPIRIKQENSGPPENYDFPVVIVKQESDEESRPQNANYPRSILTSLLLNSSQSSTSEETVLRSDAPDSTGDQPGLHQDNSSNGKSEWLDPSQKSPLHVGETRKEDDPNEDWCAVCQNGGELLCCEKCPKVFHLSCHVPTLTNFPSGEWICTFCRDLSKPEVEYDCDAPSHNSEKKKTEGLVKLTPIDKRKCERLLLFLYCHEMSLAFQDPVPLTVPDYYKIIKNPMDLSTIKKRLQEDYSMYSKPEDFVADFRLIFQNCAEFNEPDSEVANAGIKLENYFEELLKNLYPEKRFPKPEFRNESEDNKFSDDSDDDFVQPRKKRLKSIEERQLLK

The ΔTm is the change in melting temperature against a reference sample.

Non-standard residues stand in square brackets, D forms with d. Residues, ends and D or L forms follow the SMILES beside them. *: point of attachment. Tyr(3-Cl) = N[C@@H](Cc1ccc(O)c(Cl)c1)C(=O)O; Benzoyl(3,5-Cl2) = O=C(c1cc(Cl)cc(Cl)c1)*; Lys(Et2) = CCN(CC)CCCC[C@H](N)C(=O)O; Gly(cPent) = N[C@H](C(=O)O)C1CCCC1; Cbz = O=C(OCc1ccccc1)*; NH(propargyl) = C#CCN*

Chain of Mitogen-activated protein kinase 1 (Homo sapiens) (P28482 whole entry): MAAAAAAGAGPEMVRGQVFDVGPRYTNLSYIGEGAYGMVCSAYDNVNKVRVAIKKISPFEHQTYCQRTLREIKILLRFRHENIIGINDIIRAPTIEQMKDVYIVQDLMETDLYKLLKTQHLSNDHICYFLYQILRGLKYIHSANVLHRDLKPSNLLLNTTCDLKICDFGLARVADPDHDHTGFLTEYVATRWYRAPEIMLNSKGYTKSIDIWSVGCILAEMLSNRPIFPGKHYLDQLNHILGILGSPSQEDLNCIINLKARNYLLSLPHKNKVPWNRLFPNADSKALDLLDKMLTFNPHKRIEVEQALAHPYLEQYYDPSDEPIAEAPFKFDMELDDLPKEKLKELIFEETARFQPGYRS
Chain of Casein kinase I isoform delta (Homo sapiens) (P48730 whole entry, looked up, canonical isoform): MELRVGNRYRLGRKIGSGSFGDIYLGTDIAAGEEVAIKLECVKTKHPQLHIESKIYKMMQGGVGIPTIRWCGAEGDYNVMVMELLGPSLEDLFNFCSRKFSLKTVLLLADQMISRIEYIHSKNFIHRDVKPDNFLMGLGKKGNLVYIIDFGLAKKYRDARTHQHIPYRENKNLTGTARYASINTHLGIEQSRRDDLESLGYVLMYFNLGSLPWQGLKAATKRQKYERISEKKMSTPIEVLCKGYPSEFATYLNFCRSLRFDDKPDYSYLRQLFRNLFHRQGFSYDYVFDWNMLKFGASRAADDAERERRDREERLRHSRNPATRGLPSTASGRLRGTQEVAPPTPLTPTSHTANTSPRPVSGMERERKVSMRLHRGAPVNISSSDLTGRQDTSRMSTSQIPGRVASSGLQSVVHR
Chain of Glycogen synthase kinase-3 beta (Homo sapiens) (P49841 whole entry, looked up): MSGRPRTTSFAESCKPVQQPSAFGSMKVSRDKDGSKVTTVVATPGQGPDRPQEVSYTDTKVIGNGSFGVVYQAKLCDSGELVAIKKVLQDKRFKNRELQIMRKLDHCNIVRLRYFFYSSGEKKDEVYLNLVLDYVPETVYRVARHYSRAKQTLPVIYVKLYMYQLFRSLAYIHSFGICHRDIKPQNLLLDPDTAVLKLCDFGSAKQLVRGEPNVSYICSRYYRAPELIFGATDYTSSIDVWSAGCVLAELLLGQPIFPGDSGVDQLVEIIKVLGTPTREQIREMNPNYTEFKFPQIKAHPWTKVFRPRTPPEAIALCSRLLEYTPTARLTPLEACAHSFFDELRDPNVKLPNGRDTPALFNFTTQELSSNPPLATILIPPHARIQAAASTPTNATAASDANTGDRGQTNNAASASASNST
Chain of Tyrosine-protein kinase ABL1 (Homo sapiens) (P00519 whole entry): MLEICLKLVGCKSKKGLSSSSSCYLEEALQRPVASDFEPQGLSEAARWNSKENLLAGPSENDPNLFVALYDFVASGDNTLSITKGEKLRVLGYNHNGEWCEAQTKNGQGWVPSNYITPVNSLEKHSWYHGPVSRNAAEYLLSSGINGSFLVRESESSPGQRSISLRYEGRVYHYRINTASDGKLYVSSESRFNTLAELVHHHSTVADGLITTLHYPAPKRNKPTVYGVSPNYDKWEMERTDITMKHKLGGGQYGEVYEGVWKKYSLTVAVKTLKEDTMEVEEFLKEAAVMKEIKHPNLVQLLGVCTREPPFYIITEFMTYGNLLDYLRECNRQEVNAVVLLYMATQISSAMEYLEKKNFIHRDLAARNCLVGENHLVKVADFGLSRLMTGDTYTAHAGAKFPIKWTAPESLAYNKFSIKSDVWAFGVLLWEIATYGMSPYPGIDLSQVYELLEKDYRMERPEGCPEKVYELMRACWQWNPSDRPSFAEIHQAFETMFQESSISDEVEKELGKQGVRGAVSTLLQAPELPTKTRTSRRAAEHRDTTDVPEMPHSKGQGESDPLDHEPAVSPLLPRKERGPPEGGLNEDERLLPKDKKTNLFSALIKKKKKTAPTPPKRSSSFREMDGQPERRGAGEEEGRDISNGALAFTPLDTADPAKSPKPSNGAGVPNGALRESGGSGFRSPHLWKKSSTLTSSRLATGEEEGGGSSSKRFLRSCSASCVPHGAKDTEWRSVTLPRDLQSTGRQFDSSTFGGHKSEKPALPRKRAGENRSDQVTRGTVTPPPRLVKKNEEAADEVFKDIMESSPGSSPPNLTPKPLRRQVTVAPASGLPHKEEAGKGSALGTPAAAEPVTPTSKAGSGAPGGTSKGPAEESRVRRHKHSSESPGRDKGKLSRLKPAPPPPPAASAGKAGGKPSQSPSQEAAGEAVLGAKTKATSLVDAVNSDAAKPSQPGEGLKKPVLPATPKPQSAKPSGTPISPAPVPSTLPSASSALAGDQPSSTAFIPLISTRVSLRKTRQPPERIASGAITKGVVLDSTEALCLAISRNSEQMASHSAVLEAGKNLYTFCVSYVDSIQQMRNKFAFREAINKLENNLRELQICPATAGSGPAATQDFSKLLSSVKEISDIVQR

Turning to `CCS(=O)(=O)Cc1cnc(Oc2ccc(F)cc2F)c(-c2cc(C)c3c(=O)[nH]ccn23)c1`, the ΔTm is 0.69 °C in test [1]; 14.7 °C in test [2]; 0.81 °C in test [3]; -0.35 °C in test [4]; 1.96 °C in test [5]; 0.23 °C in test [6]. The results for the ΔTm in test [7] and in test [8] were -0.65 °C and 0.45 °C, respectively.
`CC(C)Cn1c(=O)n(C)c(=O)c2c(C(=O)N3CC[C@@H](O)C3)c(Cc3ccnc4ccccc34)sc21`: the ΔTm is -0.39 °C in test [1]; 2.2 °C in test [2]; 0.16 °C in test [3]; 0.09 °C in test [4]; -1.09 °C in test [5]; 0.11 °C in test [6]. Besides, the ΔTm was -0.87 °C in test [7] and 2.02 °C in test [8].
As to `Cc1nn(CC(F)(F)F)cc1Nc1ncc(Br)c(NCc2ccc(S(N)(=O)=O)cc2)n1`, the ΔTm in test [1] is 2.53 °C; in test [2], -2.79 °C; in test [3], 0.52 °C; in test [4], 0.99 °C; in test [5] it was -0.15 °C; in test [6] it was 2.84 °C. For the same molecule, the ΔTm in test [7] worked out at 6.65 °C; in test [8], 1.38 °C.
On to `C#CCNC(=O)[C@H](CO)NC(=O)[C@H](CCCCN(CC)CC)NC(=O)[C@@H](NC(=O)[C@@H](NC(=O)[C@H](Cc1ccc(O)c(Cl)c1)NC(=O)c1cc(Cl)cc(Cl)c1)C1CCCC1)[C@@H](C)CC` ({Benzoyl(3,5-Cl2)}-[Tyr(3-Cl)][Gly(cPent)]I[Lys(Et2)]S-{NH(propargyl)}), for which the ΔTm is 0.75 °C in test [1]; -3.03 °C in test [2]; 0.1 °C in test [3]; 0.08 °C in test [4]; -0.72 °C in test [5]; 0.49 °C in test [6]. The ΔTm in test [7] was -2.28 °C; in test [8], 0 °C.
With `C=CCn1c(N[C@@H]2C[C@H](c3ccc(OCc4ccccc4)cc3)CN(C)C2)nc2cc[nH]c2c1=O`, the ΔTm in test [1] was 0.69 °C; in test [2], 0.73 °C; in test [3], -0.03 °C; in test [4] it was -0.36 °C; in test [5], -0.88 °C; in test [6], 0.13 °C. In addition, the figures for the ΔTm in test [7] and in test [8] were -1.6 °C and 0.04 °C, respectively.
As for `CN1CCc2c(n(Cc3ccc(C(=O)NO)cc3)c3ccccc23)C1`, the ΔTm is 0.24 °C in test [1]; -1.44 °C in test [2]; 0.56 °C in test [3]; -0.06 °C in test [4]; -0.89 °C in test [5]; 0.14 °C in test [6]. Moreover, the ΔTm in test [7] is -0.37 °C; in test [8], -1.21 °C.
Regarding `COc1cc(Nc2ncc(F)c(Nc3ccc4c(n3)N(COP(=O)(O)O)C(=O)C(C)(C)O4)n2)cc(OC)c1OC`, the ΔTm is 2.78 °C in test [1]; 0.11 °C in test [2]; 5.51 °C in test [3]; 0.24 °C in test [4]; -0.66 °C in test [5]; -0.75 °C in test [6]. In addition, the ΔTm was 13.3 °C in test [7] and -1.96 °C in test [8].
For `CC(C)[C@@H]1C(=O)N(S(C)(=O)=O)[C@@H]2CCN(C(=O)/C=C/CN3CCCCC3)[C@H]21`, the ΔTm in test [1] was 0.18 °C; in test [2], -2.34 °C; in test [3], 0.22 °C; in test [4], 0.11 °C; in test [5] it was -1.7 °C; in test [6] it was 0.03 °C. For the same molecule, the values for the ΔTm in test [7] and in test [8] were -0.54 °C and -1.12 °C, respectively.
`C[C@@H](COCCC(=O)N1CCN(c2ncc(C(F)(F)F)cn2)CC1)Nc1cn[nH]c(=O)c1C(F)(F)F`: the ΔTm in test [1] is 0.66 °C; in test [2] it was -3.06 °C; in test [3], -0.01 °C; in test [4], -0.13 °C; in test [5], 0 °C; in test [6], 0.21 °C. Also, the results for the ΔTm in test [7] and in test [8] were -2.44 °C and -0.58 °C, respectively.
Regarding `C[C@H](Nc1nc2c(cnn2C2CCCC2)c(=O)[nH]1)c1ccc(Cl)cc1`, the ΔTm in test [1] was -2.54 °C; in test [2], -1.24 °C; in test [3] it was -1 °C; in test [4], 0.11 °C; in test [5], -1.9 °C; in test [6], -7.46 °C. Moreover, the ΔTm in test [7] is -6.85 °C; in test [8] it was 0.56 °C.
With `O=CC1CCCN1C(=O)C1CCCN1C(=O)OCc1ccccc1` (stereo not drawn) (Cbz-Pro-Pro-aldehyde; configuration not given here), the thermal shift (ΔTm) was 0.3 °C in test [1]; -1.06 °C in test [2]; -0.15 °C in test [3]; 0.22 °C in test [4]; -0.2 °C in test [5]; 0.12 °C in test [6]. In addition, the shift in melting temperature (ΔTm) in test [7] was -0.83 °C; in test [8] it was -0.47 °C.

Source of the values: ChEMBL document CHEMBL5724796, “Tm Shift (DSF) assay results for EUbOPEN Chemogenomics Library” (2024).
